This passage reports activity, negative = cell killing results from PubChem BioAssay (NCATS).

Each structure is given as a SMILES string. Several values for one entry are separate records, joined by “and”; a condition that tells them apart may be missing. Equal entries are not always repeated. Results filed as inconclusive are left out. Where a structure was tested more than once in an assay, its records may differ in their call. Unmarked numbers belong to inactive results. Calls come from the whole dose curve; as a rule, active = well fitted inhibition curve with a large enough effect; inconclusive = small, poorly fitted or top-dose-only effect; inactive = flat fitted curve, though single readings scatter.
% is set by controls: 0 for no effect and ±100 for the full control effect.

This experiment in a line: Drug repurposing screens with cells derived from glioblastoma tumor samples (AID 1345199). Note: nearly all actives have a fitted effect of over 40% in size. The following applies: GBM patient neurospheres viability, ATP luminescence, 48 h; at 46.1 µM (top of the series); tumour line C. The essentials: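 Primary testing used CD133+ neurospheres from four GBM patients, seven concentrations, 48 h exposure and ATP-based viability; confirmation added three slower-growing patient lines.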
For the compound `CN1[C@@H](CC(=O)c2ccccc2)CCC[C@H]1C[C@H](O)c1ccccc1`, the activity, negative = cell killing is 11.9%.

`C=C(Nc1ccc(OCC)cc1)Nc1ccc(OCC)cc1`: the activity, negative = cell killing was -12.9%.

As to `CO/N=C(\C(=O)N[C@@H]1C(=O)N2C(C(=O)O)=C(COC(C)=O)CS[C@H]12)c1csc(N)n1` (stereo in doubt), the activity, negative = cell killing is -2.27%.

On to `CC(C)Cc1ccc([C@H](C)C(=O)O)cc1`, for which the activity, negative = cell killing is 8.55%.

With `CC[C@H]1OC(=O)[C@H](C)C(=O)[C@H](C)[C@@H](O[C@@H]2O[C@H](C)C[C@H](N(C)C)[C@H]2O)[C@](C)(OC)C[C@@H](C)C(=O)[C@H](C)[C@H]2N(CCCCn3cnc(-c4cccnc4)c3)C(=O)O[C@]12C`, the activity, negative = cell killing is 5.5%.

For the compound `C=CC(N)CCC(=O)O` (configuration not stated), the activity, negative = cell killing was -7.65%.

Consider `COc1cc(/C=C/C(=O)CC(=O)/C=C/c2ccc(O)c(OC)c2)ccc1O`, for which the activity, negative = cell killing was -20.1%.

With `CCCCC[C@H](O)/C=C/[C@@H]1[C@@H](C/C=C\CCCC(=O)O)[C@@H](O)C[C@H]1O`, the activity, negative = cell killing is -1.95%.

For `N=c1ccn2c(n1)O[C@H]1[C@H](O)[C@@H](CO)O[C@H]12`, the activity, negative = cell killing is -5.87%.

Regarding `C[N+](C)(C)CCOP(=O)(O)OP(=O)([O-])OC[C@H]1O[C@@H](n2ccc(N)nc2=O)[C@H](O)[C@@H]1O`, the activity, negative = cell killing is -5.84% and 8.06%.

For the compound `S=c1[nH]c2ccccc2s1`, the activity, negative = cell killing is -8.66%.

In the case of `O=C(O)[C@H](O)[C@@H](O)[C@H](O)[C@H](O)CO`, the activity, negative = cell killing was 0.0662% and -1.71%.
